The text below walks through data of PubChem BioAssay (NCI).

Each structure is given as a SMILES string. This is part of a sample that, as a whole, favours compounds with a hit. Of some 83,000 tested, about 20% had one in any assay.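 96-well plates, one dose, 48 hours. Percent growth reported; active if below 10.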 A number with no mark means an inactive call. The source made the active and inactive calls.

Among the test systems are HCT-15 colon; HT29 colon; SNB-75 CNS; SNB-19 CNS; U251 CNS; PC-3 prostate; SK-MEL-5 melanoma; UACC-62 melanoma; LOX IMVI melanoma; SK-MEL-28 melanoma; SK-MEL-2 melanoma; SN12C renal; UO-31 renal; TK-10 renal; CAKI-1 renal; A498 renal; HL-60(TB) leukemia; CCRF-CEM leukemia; EKVX NSCLC; ACHN renal.
Common to all, as to experiment: NCI-60 one-dose screen, 48 h (100 = growth as untreated, 0 = no growth, -100 = all killed)
Holding throughout (conditions): 10 µM unless noted

On to `O=[N+]([O-])c1ccc(P(=O)(O)O)cc1`, for which the growth in the assay on HCT-15 colon was 103%; in the assay on HT29 colon it was 100%; with SNB-75 CNS it was 80.2%; in the assay on SNB-19 CNS, 108%; in the assay on U251 CNS, 96.2%; in the assay with PC-3 prostate, 91.3%. The growth was 109% in the assay with SK-MEL-5 melanoma; 105% in the assay with UACC-62 melanoma; 93.2% in the assay on LOX IMVI melanoma; 109% in the assay on SK-MEL-28 melanoma; 103% in the assay on SK-MEL-2 melanoma; 101% in the assay on SN12C renal. The growth was 81.5% in the assay on UO-31 renal; 101% in the assay on TK-10 renal; 95.7% in the assay with CAKI-1 renal; 125% with A498 renal; 105% in the assay on HL-60(TB) leukemia; 97.1% with CCRF-CEM leukemia.
Consider `CN1C2CCC1[C@@H](COC(=O)c1ccccc1)[C@@H](O)C2` (stereo partly specified), for which the growth in the assay on HCT-15 colon was 111%; in the assay on HT29 colon it was 91.3%; in the assay on SNB-75 CNS it was 83.5%; in the assay with SNB-19 CNS, 102%; in the assay with U251 CNS, 103%; with PC-3 prostate, 99.7%. Further, the growth with SK-MEL-5 melanoma was 112%; with UACC-62 melanoma, 96%; with LOX IMVI melanoma, 103%; in the assay with SK-MEL-28 melanoma it was 128%; in the assay with SK-MEL-2 melanoma it was 104%; in the assay on EKVX NSCLC it was 104%. Further, the growth with SN12C renal was 105%; in the assay with TK-10 renal it was 131%; in the assay on ACHN renal, 105%; in the assay on CAKI-1 renal it was 122%; with A498 renal, 144%; with HL-60(TB) leukemia, 81.7%. In addition, in the assay with CCRF-CEM leukemia, the growth was 94.3%.
For `CCOP(=O)(OCC)C(=O)N(CC)CC`, the growth is 98.4% in the assay on HCT-15 colon; 114% in the assay on HT29 colon; 102% with SNB-75 CNS; 103% with SNB-19 CNS; 95% in the assay with U251 CNS; 96.5% with PC-3 prostate. In addition, the growth in the assay with SK-MEL-5 melanoma is 94.4%; with UACC-62 melanoma, 107%; in the assay with LOX IMVI melanoma, 104%; in the assay with SK-MEL-28 melanoma it was 115%; with SK-MEL-2 melanoma it was 103%; in the assay on SN12C renal it was 103%. Moreover, the growth was 104% in the assay with UO-31 renal; 105% in the assay on ACHN renal; 103% with CAKI-1 renal; 91.8% in the assay with HL-60(TB) leukemia; 89.1% in the assay on CCRF-CEM leukemia.
With `CC[C@H](C)[C@H](NC(=O)[C@H]1CCCCN1C)C(=O)N(C)[C@H](CCc1nc(C(=O)N[C@@H](Cc2ccccc2)C[C@H](C)C(=O)O)cs1)C(C)C`, the growth with HCT-15 colon was 27.3%; with HT29 colon, -3.57% (active); in the assay on SNB-75 CNS, 28.3%; in the assay on SNB-19 CNS, 39.5%; in the assay on U251 CNS, 7.98% (active); in the assay with PC-3 prostate, 29.1%. The growth in the assay with SK-MEL-5 melanoma was 5.59% (active); with UACC-62 melanoma, 52.2%; in the assay on LOX IMVI melanoma, 15.2%; in the assay on SK-MEL-28 melanoma it was 59.4%; in the assay with SK-MEL-2 melanoma it was 32.3%; in the assay on EKVX NSCLC it was 47.7%. Moreover, the growth in the assay on UO-31 renal is 49%; in the assay on TK-10 renal, 49.4%; with ACHN renal, 47%; with CAKI-1 renal it was 51.2%; with A498 renal it was -7.5% (active); in the assay on HL-60(TB) leukemia, -34.5% (active). In addition, in the assay on CCRF-CEM leukemia, the growth is 14.9%.
As for `CO/N=C1\CC[C@]2(C)[C@H]3CC[C@]4(C)C(=O)CC[C@H]4[C@@H]3C[C@@H]3SC(N)=N[C@@]32C1`, the growth with HCT-15 colon was 93.8%; in the assay with HT29 colon, 93.2%; in the assay on SNB-75 CNS it was 97.1%; with SNB-19 CNS it was 104%; in the assay on U251 CNS it was 105%; in the assay with PC-3 prostate it was 85.4%. In addition, the growth in the assay with SK-MEL-5 melanoma was 101%; in the assay on UACC-62 melanoma it was 79.7%; with LOX IMVI melanoma, 98.1%; in the assay with SK-MEL-28 melanoma, 94.5%; with SK-MEL-2 melanoma, 96.5%; in the assay with EKVX NSCLC, 91.8%. Also, the growth in the assay with SN12C renal is 107%; with UO-31 renal, 77.9%; in the assay with TK-10 renal, 116%; in the assay on CAKI-1 renal it was 74.3%; with A498 renal it was 98.9%; in the assay with CCRF-CEM leukemia, 98.7%.
Turning to `C[N+]12CCC34C5=CC(=O)C(=O)C=C5[N+]5(C)C(=O)CC6OCC=C(C1)C(CC32)C6C45` (stereo unspecified), the growth with HCT-15 colon is 103%; with HT29 colon, 104%; with SNB-75 CNS, 109%; in the assay with SNB-19 CNS, 104%; in the assay with U251 CNS, 104%; in the assay on PC-3 prostate, 106%. For the same compound, the growth with SK-MEL-5 melanoma is 97.5%; in the assay with UACC-62 melanoma, 106%; in the assay with LOX IMVI melanoma, 118%; in the assay on SK-MEL-28 melanoma, 108%; in the assay on SK-MEL-2 melanoma it was 120%; with SN12C renal, 105%. Further, the growth in the assay with UO-31 renal was 96.7%; in the assay with TK-10 renal, 116%; with CAKI-1 renal it was 116%; in the assay on A498 renal it was 126%; in the assay on HL-60(TB) leukemia, 84.2%; in the assay with CCRF-CEM leukemia it was 102%.
As for `O=C(O)c1ccccc1N(CCO)CCCl`, the growth in the assay on HCT-15 colon is 87%; with HT29 colon it was 115%; with SNB-75 CNS, 81.3%; in the assay with SNB-19 CNS, 98.8%; with U251 CNS, 94.5%; with PC-3 prostate it was 87.6%. The growth in the assay with SK-MEL-5 melanoma was 101%; in the assay with UACC-62 melanoma, 94%; in the assay on LOX IMVI melanoma, 86.6%; with SK-MEL-28 melanoma it was 100%; with SK-MEL-2 melanoma, 116%; with EKVX NSCLC, 118%. The growth was 98.3% in the assay with SN12C renal; 117% in the assay on TK-10 renal; 112% with CAKI-1 renal; 100% with A498 renal; -3.53% (active) in the assay on CCRF-CEM leukemia.
